Screening results: PubChem BioAssay, The Scripps Research Institute Molecular Screening Center
Rows were chosen to be rich in hits. Some 3.4% of all compounds tested hit in one or more screens of this group.
FBW7 activator: activators of human E3 ligase FBW7; 650,000 tested, 0.13% active; normalized activity (activation), % at 26.1 µM; Q969H0; AID 1259310; AlphaScreen FBW7–phospho-cyclin E peptide binding, activator screen; in the data active = normalized activity above about 1.9%;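 note: purified mutant Fbw7 with reduced substrate affinity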
Target sequence (Q969H0 whole entry, looked up): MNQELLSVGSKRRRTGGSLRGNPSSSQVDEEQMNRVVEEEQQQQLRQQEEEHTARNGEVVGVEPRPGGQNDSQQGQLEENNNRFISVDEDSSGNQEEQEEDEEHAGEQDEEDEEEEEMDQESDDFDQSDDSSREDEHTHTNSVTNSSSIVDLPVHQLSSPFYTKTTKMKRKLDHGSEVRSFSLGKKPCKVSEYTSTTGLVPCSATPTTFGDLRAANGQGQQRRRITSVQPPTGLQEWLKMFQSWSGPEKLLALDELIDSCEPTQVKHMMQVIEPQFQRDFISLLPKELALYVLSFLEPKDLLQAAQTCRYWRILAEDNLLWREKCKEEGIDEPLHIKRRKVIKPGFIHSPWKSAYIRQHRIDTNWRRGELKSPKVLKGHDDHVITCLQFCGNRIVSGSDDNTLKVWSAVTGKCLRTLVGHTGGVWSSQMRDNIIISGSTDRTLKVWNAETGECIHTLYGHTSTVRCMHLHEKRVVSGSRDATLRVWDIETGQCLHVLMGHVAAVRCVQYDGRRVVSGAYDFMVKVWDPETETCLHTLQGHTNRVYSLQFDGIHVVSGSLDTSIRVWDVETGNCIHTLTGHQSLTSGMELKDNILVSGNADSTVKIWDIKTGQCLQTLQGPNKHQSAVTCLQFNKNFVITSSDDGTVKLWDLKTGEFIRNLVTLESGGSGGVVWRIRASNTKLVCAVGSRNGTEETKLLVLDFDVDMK
MITF primary: inhibitors of human MITF; AlphaScreen MITF homodimerization, bead proximity signal; AID 1259374; 650,000 tested, 0.91% active; inhibition, % at 2.6 µM; O75030; in the data active = inhibition above about 50%
TEAD-YAP inh: TEAD-YAP interaction inhibition; inhibition, % at 9.12 µM; AID 1259422; 640,000 tested, 1.4% active; HEK-TIYL cells, TEAD-Gal4/YAP UAS-luciferase luminescence; in the data active = inhibition above about 32%
GPR151 activ: human GPR151 activation; Q8TDV0; PathHunter beta-arrestin GPR151 cells, luminescence; activation, % at 11.2 µM; 650,000 tested, 1% active; in the data active = activation above about 4.9%
GPR151 confirm: confirmation of human GPR151 activators | shares compounds with GPR151 activ | GPR151 PathHunter beta-arrestin cells, luminescence, 90 min; % of EA-reagent control over plate median | activation, % at 11.2 µM | 6,700 tested, under 10 active | AID 1508609;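 active = mean percent activation across replicates above the confirmation screen cutoff of 4.91%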
GPR119 ag: activates human GPR119 in a GPR151 counter-screen; shares compounds with GPR151 activ; GPR119 PathHunter beta-arrestin cells, luminescence, 90 min; 0 = compound-well median, 100 = enzyme-acceptor control; activation, % at 11.2 µM; 6,700 tested, 0.3% active;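 active = mean percent activation in the counterscreen above 29.09%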;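 note: counterscreen on off-target GPR119 to flag nonselective hits from the GPR151 activator screen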
A number is an active result; n = inactive; x = no result shown; ! = not confirmed by another sample.

SMILES	FBW7 activator	MITF primary	TEAD-YAP inh	GPR151 activ	GPR151 confirm	GPR119 ag
C/C(=N/NC(=O)c1ccc(O)cc1O)c1ccco1	n	n	n	n	x	x
COc1cc(Nc2nc3ncnc(NCCOc4ccccc4)c3[nH]2)cc(OC)c1OC	n	n	n	n	x	x
Cc1ccc(Cl)cc1NC(=O)c1c(-c2c(Cl)cccc2Cl)noc1C	n	n	n	6.0	n	n
CC(C)(O)c1ccccc1CC[C@@H](SCC1(CC(=O)O)CC1)c1cccc(/C=C/c2ccc3ccc(Cl)cc3n2)c1	n	n	n	6.7!	n	n
CCCCC(C(=O)O)N1C(=O)/C(=C\c2ccco2)SC1=S (centres undefined)	n	n	n	n	x	x
O=c1[nH]c2cc(Cl)c(Cl)cc2[nH]c1=O	n	n	n	5.5	n	n
Cc1nnc(SCC(=O)N2CCCC2)n(N)c1=O	n	n	n	5.5	n	n
COCC(=O)NNC(=O)Nc1cc(C)ccc1OC	n	n	n	n	x	x
O=C(c1cc(-c2ccc(Cl)cc2)on1)N1CCCCCC1	n	n	n	n	x	x
COCCNc1nc2c(c(=O)[nH]c(=O)n2C)n1Cc1cccc(C)c1	n	n	n	n	x	x
COc1cccc(-c2nc(-c3ccc([N+](=O)[O-])cc3)no2)c1	n	n	n	n	x	x
Cc1ccc(C(=O)Nc2ccc(Cl)cc2C(=O)O)cc1C	n	n	n	n	x	x
COc1cc(Br)cc2cc(C(=O)Nc3ccc(O)cc3)c(=O)oc12	n	n	n	7.6	n	n
CN1CCN(c2ccccc2NC(=O)Cc2ccc(Cl)cc2)CC1	n	n	n	6.1	n	n
CCOC(=O)C1CCN(C(=O)Cc2c(C(=O)O)[nH]c3ccc(Cl)cc23)CC1	n	n	n	5.3	n	n
COc1ccc(CCNc2nc(Nc3cccc(N(C)C)c3)ncc2C)cc1	n	n	n	n	x	x
O=S(=O)(c1ccc(F)c(F)c1)N1CCCc2ccccc21	n	n	n	n	x	x
Cc1ccc(-c2ccc(CN3CCN(C)C(CCO)C3)cc2)o1 (centres undefined)	n	n	n	n	x	x
CC(=O)c1ccc(NC(=O)CN2CCN(Cc3nc4ccccc4n3C)CC2)cc1	n	n	n	6.3	n	n
CC12CC(NC(=O)N1c1cccc(C(F)(F)F)c1)c1cc([N+](=O)[O-])ccc1O2 (centres undefined)	n	n	n	n	x	x
CCOC(=O)c1ccc(N=Cc2c(O)n(-c3cccc(OC)c3)c(=O)[nH]c2=O)cc1	n	n	n	n	x	x
CN(CC(=O)Nc1ccc(Cl)cc1)CC(=O)Nc1ccc(C(N)=O)cc1	n	n	n	5.4	n	n
CCOC(=O)CCCN(Cc1ccc(Cl)cc1Cl)S(=O)(=O)c1ccc(F)c(C)c1	n	n	n	5.0	n	n
CCn1c2ccccc2n2c(=O)n(CC(=O)NCC3COc4ccccc4O3)nc12 (centres undefined)	n	n	n	7.5	n	n
O=C(CS(=O)CC(=O)Nc1ccc2c(c1)OCCO2)Nc1ccc(Cl)cc1 (centres undefined)	n	n	n	6.7	n	n
SMILES	FBW7 activator	MITF primary	TEAD-YAP inh	GPR151 activ	GPR151 confirm	GPR119 ag
COc1ccc(OCCOc2c(Cl)cc(/C=C3/C(=N)N4C(c5ccccc5)=CSC4=NC3=O)cc2OC)cc1	n	n	n	n	x	x
O=C(Nc1cccc(N2CCC(NCc3ccc(Cl)s3)CC2)c1)C1CC1	n	n	n	n	x	x
Cc1ccc(OCC(=O)NC23CC4CC(CC(C4)C2)C3)cc1C	n	n	n	5.1	n	n
CC(=O)c1ccc(OC(C)C)c(CSC(=N)N)c1	n	n	n	6.5	n	n
O=C(Cn1cc(/C=C/c2nc(O)c([N+](=O)[O-])c(=O)[nH]2)c2ccccc21)Nc1ccc(F)cc1	n	n	n	5.5	n	n
CCOc1ccccc1-n1c(C)cc(/C=C2\C(=N)N3C(C)=CSC3=NC2=O)c1C	n	n	n	n	x	x
COc1cccc(C2c3c(oc4ccccc4c3=O)C(=O)N2CCO)c1 (centres undefined)	n	n	n	8.0	n	n
Cc1ccc(C(=O)N(C)c2ccccc2)cc1	n	n	n	5.0	n	n
CSc1cccc(CN2CCN(Cc3ccccc3F)C(CCO)C2)c1 (centres undefined)	n	n	n	12.8	n	n
O=C1Nc2ccc([N+](=O)[O-])cc2C12NN=C(c1ccccc1)S2 (centres undefined)	n	n	n	5.0	n	n
O=C1N[C@@H](CC2CCCCC2)C(=O)N2CCN(C(=O)c3cc(F)c(F)cc3F)C[C@H]12	n	n	n	n	x	x
COC(=O)c1cc(Nc2cccc(F)c2)c2cccc(OC)c2n1	n	n	n	7.9	n	n
O=C(CCc1ccccc1)N/N=C/c1ccccc1O	n	n	n	5.9	n	n
Cc1cccn2c(CNC3CCCc4ccccc43)c(C(=O)N3CCOCC3)nc12 (centres undefined)	n	n	n	n	x	x
N#CC1=C(NC(=O)c2ccc([N+](=O)[O-])cc2)CCC1	n	n	n	5.6	n	n
Cc1[nH]c2ccccc2c1C(=O)CSc1nc(N)cc(=O)[nH]1	n	n	n	5.8	n	n
COc1ccc(C(=O)c2sc3nc4c(c(-c5ccc(OC)cc5)c3c2N)CC(C(C)(C)C)CC4)cc1 (centres undefined)	n	n	n	n	x	x
CC(NC(=O)CN1CCN(c2cccc(Cl)c2)CC1)c1ccccc1 (centres undefined)	n	n	n	n	x	x
CC(C)(C)n1nc(-c2ccccc2)c2c(N)ncnc21	x	x	x	5.2	n	n
CC(=O)N(CCC(Cc1ccccc1)c1ccc2c(c1)OCO2)Cc1ccc(OC(C)C)cc1 (centres undefined)	n	n	n	n	x	x
CN(C)S(=O)(=O)NCC(=O)N/N=C/c1ccc(Br)cc1	n	n	n	n	x	x
c1ccc(CN2CCC(Nc3nc(NC4CCN(Cc5ccccc5)CC4)c4ncn(C5CCCCC5)c4n3)CC2)cc1	n	n	n	n	x	x
Cc1cc(NC(=O)CSc2nc3ccsc3c(=O)n2-c2ccc(C(N)=O)cc2)no1	n	n	n	5.0	n	n
O=C(NCc1cccs1)NC1CC(=O)N(c2cccc(F)c2)C1 (centres undefined)	n	n	n	5.0	n	n
COC(=O)c1ccccc1NC(=O)CCS(=O)(=O)c1ccc(Cl)cc1	n	n	n	n	x	x
SMILES	FBW7 activator	MITF primary	TEAD-YAP inh	GPR151 activ	GPR151 confirm	GPR119 ag
CC1=C(C(=O)Nc2cccc(C)n2)C(c2ccc(C)cc2)C2=C(CC(C)(C)CC2=O)N1 (centres undefined)	n	n	n	6.9	n	n
CCSc1nc2sc3c(c2c(=O)n1C)CC(C)(C)SC3	n	n	n	n	x	x
CNC(=O)c1cc2cc(Br)ccc2oc1=O	n	n	n	n	x	x
CN(CCO)c1cc(N2CCOCC2)c([N+](=O)[O-])cc1[N+](=O)[O-]	n	n	n	n	x	x
COCCNC(=O)c1cccc(OC2CCN(Cc3cnc(SC)nc3)CC2)c1	n	n	n	7.9	n	n
Cc1c(C(=O)NC(=S)Nc2ncccc2O)cccc1[N+](=O)[O-]	n	n	n	5.4	n	n
CCC(C)NC(=O)C1=CC(c2cccc(OC)c2)=NS(=O)(=O)N1C (centres undefined)	n	n	n	5.2	n	n
c1cc(NCCN2CCOCC2)nc(-c2ccc(N3CCOCC3)nc2)n1	n	n	n	6.1	n	n
